Among all 5,500 compounds or so, about 2,000 (36%) were called active. About 18% were inconclusive and are not listed. No stated cut-off is given here; in the data, active means normalized growth mostly below about 0.91 (no sharp cut-off); inconclusive means no clear call, values can overlap the other calls; inactive means mostly above about 0.92. This is one part of the list.
Assay: chemical genetic growth profiling, strain panel (AID 1159580);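 further: tested at 20 µM; growth read once vehicle control cultures reached saturation at 30 °C; 1 = growth at the plate median or of vehicle wells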
Conditions: growth OD

Measured: normalized growth

C=CC(C1=CC(=O)C(OC)=CC1=O)c1ccc(OC)cc1 (configuration not stated)
inactive: S. cerevisiae deletion strains, locus YJR066W, strain TOR1, stronger effect = lower value 0.94 | S. cerevisiae deletion strains, locus YKL009W, strain mrt4, stronger effect = lower value 0.944 | S. cerevisiae deletion strains, locus YKL068W, stronger effect = lower value 0.976 | S. cerevisiae deletion strains, locus YKL085W, strain MDH1 (second series), stronger effect = lower value 0.966 | S. cerevisiae deletion strains, locus YKL085W, strain MDH1, stronger effect = lower value 0.966 | S. cerevisiae deletion strains, locus YKL190W, strain CNB1, stronger effect = lower value 0.947 | S. cerevisiae deletion strains, locus YKR026C, strain gcn3, stronger effect = lower value 0.967 | S. cerevisiae deletion strains, locus YKR091W, strain srl3, stronger effect = lower value 0.998 | S. cerevisiae deletion strains, locus YLL001W, strain dnm1, stronger effect = lower value 0.907 | S. cerevisiae deletion strains, locus YLL041C, strain sdh2, stronger effect = lower value 0.955 | S. cerevisiae deletion strains, locus YLR039C, strain RIC1, stronger effect = lower value 0.819 | S. cerevisiae deletion strains, locus YLR058C, strain SHM2, stronger effect = lower value 0.952 | S. cerevisiae deletion strains, locus YLR102C, strain apc9, stronger effect = lower value 0.945 | S. cerevisiae deletion strains, locus YLR113W, strain HOG1, stronger effect = lower value 0.958 | S. cerevisiae deletion strains, locus YLR262C, strain YPT6, stronger effect = lower value 0.71 | S. cerevisiae deletion strains, locus YLR330W, strain CHS5, stronger effect = lower value 0.968 | S. cerevisiae deletion strains, locus YLR342W, strain FKS1, stronger effect = lower value 0.914 | S. cerevisiae deletion strains, locus YLR357W, strain rsc2, stronger effect = lower value 1.07 | S. cerevisiae deletion strains, locus YLR371W, strain rom2, stronger effect = lower value 0.941 | S. cerevisiae deletion strains, locus YLR384C, strain iki3, stronger effect = lower value 0.974 | S. cerevisiae deletion strains, locus YML016C, strain PPZ1, stronger effect = lower value 0.973 | S. cerevisiae deletion strains, locus YML124C, strain tub3, stronger effect = lower value 0.949 | S. cerevisiae deletion strains, locus YMR078C, strain ctf18, stronger effect = lower value 0.914 | S. cerevisiae deletion strains, locus YMR129W, stronger effect = lower value 1 | S. cerevisiae deletion strains, locus YMR263W, strain SAP30, stronger effect = lower value 0.946 | S. cerevisiae deletion strains, locus YMR307W, strain GAS1, stronger effect = lower value 0.793 | S. cerevisiae deletion strains, locus YNL067W, strain RPL9B, stronger effect = lower value 0.947 | S. cerevisiae deletion strains, locus YNL128W, strain TEP1, stronger effect = lower value 0.942 | S. cerevisiae deletion strains, locus YNL153C, strain GIM3, stronger effect = lower value 0.983 | S. cerevisiae deletion strains, locus YNL183C, strain NPR1, stronger effect = lower value 0.972 | S. cerevisiae deletion strains, locus YNL209W, strain ssb2, stronger effect = lower value 0.939 | S. cerevisiae deletion strains, locus YNL250W, strain rad50, stronger effect = lower value 0.944 | S. cerevisiae deletion strains, locus YNL271C, strain bni1, stronger effect = lower value 0.957 | S. cerevisiae deletion strains, locus YNL298W, strain CLA4, stronger effect = lower value 0.928 | S. cerevisiae deletion strains, locus YNL322C, strain KRE1 (second series), stronger effect = lower value 0.996 | S. cerevisiae deletion strains, locus YNL322C, strain KRE1, stronger effect = lower value 0.966 | S. cerevisiae deletion strains, locus YNR049C, strain mso1, stronger effect = lower value 0.962 | S. cerevisiae deletion strains, locus YOL006C, strain TOP1, stronger effect = lower value 0.669 | S. cerevisiae deletion strains, locus YOL012C, strain htz1 0.791 | S. cerevisiae deletion strains, locus YOR061W, strain CKA2, stronger effect = lower value 0.962 | S. cerevisiae deletion strains, locus YOR069W, strain VPS5, stronger effect = lower value 0.962 | S. cerevisiae deletion strains, locus YOR080W, strain dia2, stronger effect = lower value 1 | S. cerevisiae deletion strains, locus YOR144C, strain elg1, stronger effect = lower value 0.956 | S. cerevisiae deletion strains, locus YOR231W, strain MKK1, stronger effect = lower value 1.03 | S. cerevisiae deletion strains, locus YOR265W, strain rbl2, stronger effect = lower value 0.945 | S. cerevisiae deletion strains, locus YOR316C, strain cot1, stronger effect = lower value 0.947 | S. cerevisiae deletion strains, locus YPL055C, strain LGE1, stronger effect = lower value 0.869 | S. cerevisiae deletion strains, locus YPL106C, strain sse1, stronger effect = lower value 1.03 | S. cerevisiae deletion strains, locus YPL241C, strain CIN2, stronger effect = lower value 0.982 | S. cerevisiae deletion strains, locus YPL256C, strain CLN2, stronger effect = lower value 1.08 | S. cerevisiae deletion strains, locus YPR119W, strain clb2, stronger effect = lower value 0.944 | S. cerevisiae deletion strains, locus YPR141C, strain kar3, stronger effect = lower value 0.963 | S. cerevisiae deletion strains, locus YPR167C, strain met16, stronger effect = lower value 0.95
active: S. cerevisiae deletion strains, locus YJR075W, strain HOC1, stronger effect = lower value 0.859 | S. cerevisiae deletion strains, locus YKL160W, strain elf1, stronger effect = lower value 0.741 | S. cerevisiae deletion strains, locus YKR001C, strain vps1, stronger effect = lower value 0.814 | S. cerevisiae deletion strains, locus YLL026W, stronger effect = lower value 0.839 | S. cerevisiae deletion strains, locus YLR027C, strain aat2, stronger effect = lower value 0.759 | S. cerevisiae deletion strains, locus YLR221C, strain rsa3, stronger effect = lower value 0.701 | S. cerevisiae deletion strains, locus YLR258W, strain gsy2, stronger effect = lower value 0.849 | S. cerevisiae deletion strains, locus YLR262C, strain YPT6 (second series), stronger effect = lower value 0.39 | S. cerevisiae deletion strains, locus YLR268W, strain sec22, stronger effect = lower value 0.87 | S. cerevisiae deletion strains, locus YLR320W, strain mms22, stronger effect = lower value 0.276 | S. cerevisiae deletion strains, locus YLR342W, strain FKS1 (second series), stronger effect = lower value 0.674 | S. cerevisiae deletion strains, locus YLR370C, strain arc18, stronger effect = lower value 0.864 | S. cerevisiae deletion strains, locus YLR418C, strain cdc73, stronger effect = lower value 0.783 | S. cerevisiae deletion strains, locus YML032C, strain rad52, stronger effect = lower value 0.855 | S. cerevisiae deletion strains, locus YML120C, strain ndi1, stronger effect = lower value 0.911 | S. cerevisiae deletion strains, locus YMR058W, strain fet3, stronger effect = lower value 0.84 | S. cerevisiae deletion strains, locus YMR125W, strain sto1, stronger effect = lower value 0.779 | S. cerevisiae deletion strains, locus YMR205C, strain PFK2, stronger effect = lower value 0.715 | S. cerevisiae deletion strains, locus YMR223W, strain ubp8, stronger effect = lower value 0.851 | S. cerevisiae deletion strains, locus YNL071W, strain lat1, stronger effect = lower value 0.15 | S. cerevisiae deletion strains, locus YNL233W, strain BNI4, stronger effect = lower value 0.862 | S. cerevisiae deletion strains, locus YNL248C, strain rpa49, stronger effect = lower value 0.727 | S. cerevisiae deletion strains, locus YNL307C, strain MCK1, stronger effect = lower value 0.412 | S. cerevisiae deletion strains, locus YNR052C, strain pop2, stronger effect = lower value 0.901 | S. cerevisiae deletion strains, locus YOL147C, strain pex11, stronger effect = lower value 0.903 | S. cerevisiae deletion strains, locus YOR001W, strain rrp6, stronger effect = lower value 0.844 | S. cerevisiae deletion strains, locus YOR070C, strain gyp1, stronger effect = lower value 0.817 | S. cerevisiae deletion strains, locus YOR083W, strain WHI5, stronger effect = lower value 0.788 | S. cerevisiae deletion strains, locus YOR106W, strain vam3, stronger effect = lower value 0.642 | S. cerevisiae deletion strains, locus YOR136W, strain idh2, stronger effect = lower value 0.919 | S. cerevisiae deletion strains, locus YOR184W, strain ser1, stronger effect = lower value 0.738 | S. cerevisiae deletion strains, locus YOR270C, strain vph1, stronger effect = lower value 0.416 | S. cerevisiae deletion strains, locus YOR290C, strain snf2, stronger effect = lower value 0.851 | S. cerevisiae deletion strains, locus YPL051W, strain arl3, stronger effect = lower value 0.657 | S. cerevisiae deletion strains, locus YPL078C, strain atp4, stronger effect = lower value 0.802 | S. cerevisiae deletion strains, locus YPL240C, strain hsp82, stronger effect = lower value 0.851 | S. cerevisiae deletion strains, locus YPR163C, strain tif3, stronger effect = lower value 0.8 | S. cerevisiae deletion strains, strain wtn01, stronger effect = lower value 0.877 | S. cerevisiae strains, strain wild type, stronger effect = lower value 0.886

From PubChem BioAssay AID1159580 (chemical genetic matrix, 2015)
